Results on eight molecules are retold here after PubChem BioAssay (NCI).

Values joined by “and” are separate entries in the source; they are usually repeats but may differ in a detail not shown here. Equal entries are not always repeated. The panel holds about 83,000 compounds, 20% with a hit somewhere; the sample as a whole holds those more often.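 For each line, cells grew in 96-well plates with the test compound present at a single concentration for 48 hours.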 Active and inactive are the calls of the source. How the source made its calls: active means growth percent below 10; inactive means the rest.

Test systems include HCT-15 colon; HT29 colon; SNB-75 CNS; SNB-19 CNS; U251 CNS; PC-3 prostate; SK-MEL-5 melanoma; UACC-62 melanoma; LOX IMVI melanoma; SK-MEL-28 melanoma; SK-MEL-2 melanoma; EKVX NSCLC; SN12C renal; UO-31 renal; TK-10 renal; ACHN renal; CAKI-1 renal; A498 renal; CCRF-CEM leukemia; MOLT-4 leukemia.
Holding throughout (experiment): NCI-60 one-dose screen, 48 h (100 = growth as untreated, 0 = no growth, -100 = all killed)
What all share (details): 10 µM unless noted

Take `CCc1c(CC(=O)O)c2cc(C)ccc2n1Cc1ccc(Cl)cc1`: the growth is 99.2% (inactive) and 98.3% (inactive) in the assay with HCT-15 colon; 109% (inactive) and 117% (inactive) with HT29 colon; 84.1% (inactive) and 93.7% (inactive) with SNB-75 CNS; 102% (inactive) and 90.6% (inactive) in the assay with SNB-19 CNS; 107% (inactive) and 93.7% (inactive) in the assay on U251 CNS; 95% (inactive) in the assay with PC-3 prostate. For the same molecule, the growth in the assay with SK-MEL-5 melanoma is 93.8% (inactive) and 97.2% (inactive); with UACC-62 melanoma it was 84.9% (inactive) and 83.8% (inactive); in the assay with LOX IMVI melanoma it was 103% (inactive) and 101% (inactive); in the assay with SK-MEL-28 melanoma, 129% (inactive) and 125% (inactive); in the assay with SK-MEL-2 melanoma, 103% (inactive) and 90.9% (inactive); in the assay with EKVX NSCLC, 98.8% (inactive) and 93.4% (inactive). Besides, the growth with SN12C renal was 91.1% (inactive) and 82.4% (inactive); with UO-31 renal, 76.6% (inactive) and 73.4% (inactive); in the assay on TK-10 renal it was 99.7% (inactive) and 262% (inactive); in the assay with ACHN renal, 93.5% (inactive) and 96.1% (inactive); with CAKI-1 renal it was 90% (inactive); in the assay with A498 renal, 114% (inactive) and 108% (inactive). In addition, the growth with CCRF-CEM leukemia was 97.4% (inactive) and 106% (inactive); with MOLT-4 leukemia, 96.9% (inactive) and 152% (inactive).

For `CCCCCCCCCCCCOc1ccccc1C=O`, the growth in the assay with HCT-15 colon is 101% (inactive); in the assay on HT29 colon it was 96.7% (inactive); with SNB-75 CNS, 80.6% (inactive); in the assay on SNB-19 CNS, 98.4% (inactive); in the assay on U251 CNS, 87.4% (inactive); with PC-3 prostate, 108% (inactive). Also, the growth is 101% (inactive) in the assay with SK-MEL-5 melanoma; 102% (inactive) with UACC-62 melanoma; 90.1% (inactive) with LOX IMVI melanoma; 106% (inactive) in the assay with SK-MEL-28 melanoma; 112% (inactive) in the assay with SK-MEL-2 melanoma; 97% (inactive) in the assay with EKVX NSCLC. Further, the growth is 93.7% (inactive) in the assay on SN12C renal; 65.1% (inactive) in the assay with UO-31 renal; 118% (inactive) with TK-10 renal; 101% (inactive) with ACHN renal; 84.9% (inactive) with CAKI-1 renal; 116% (inactive) in the assay with A498 renal. The results for the growth in the assay with CCRF-CEM leukemia and in the assay with MOLT-4 leukemia were 79.9% (inactive) and 78.3% (inactive), respectively.

In the case of `CC(=O)c1ccc2c(c1)N(CCCN1CCN(CCO)CC1)c1ccccc1S2`, the growth with HCT-15 colon was 38.2% (inactive) and -17.3% (active); in the assay with HT29 colon it was 69.1% (inactive) and -22.6% (active); in the assay on SNB-75 CNS, 67% (inactive) and -12.1% (active); in the assay with SNB-19 CNS it was 114% (inactive) and 46.4% (inactive); in the assay on U251 CNS, 85.7% (inactive) and 20.6% (inactive); in the assay with PC-3 prostate it was 69.7% (inactive) and 24.2% (inactive). Moreover, the growth with SK-MEL-5 melanoma was 88.9% (inactive) and -99.1% (active); with UACC-62 melanoma, 95.8% (inactive) and -58.7% (active); with LOX IMVI melanoma, 80.1% (inactive) and -85.2% (active); with SK-MEL-28 melanoma it was 77.9% (inactive) and -91.7% (active); with SK-MEL-2 melanoma, 2.74% (active) and -42% (active); with EKVX NSCLC, 83.9% (inactive) and 60.6% (inactive). For the same molecule, the growth in the assay with SN12C renal was 99% (inactive) and 53.6% (inactive); with UO-31 renal, 56.9% (inactive) and 2.41% (active); in the assay on TK-10 renal it was 86.4% (inactive) and 27.5% (inactive); in the assay with ACHN renal, 95.5% (inactive) and 30.7% (inactive); in the assay on CAKI-1 renal, 77.3% (inactive) and 15.7% (inactive); with A498 renal, 85.1% (inactive) and 28.6% (inactive). For the same molecule, the growth in the assay on CCRF-CEM leukemia was 80.8% (inactive) and 16.2% (inactive); in the assay with MOLT-4 leukemia, 60.4% (inactive) and 4.26% (active).

With `O=[N+]([O-])c1ccc2nc3c4ccccc4c4ccccc4c3nc2c1`, the growth is 80.8% (inactive) with HCT-15 colon; 74.6% (inactive) in the assay with HT29 colon; 74.4% (inactive) with SNB-75 CNS; 89.2% (inactive) with SNB-19 CNS; 62.3% (inactive) with U251 CNS; 55.1% (inactive) in the assay with PC-3 prostate. Besides, the growth was 76.8% (inactive) in the assay on SK-MEL-5 melanoma; 86.7% (inactive) in the assay with UACC-62 melanoma; 30.8% (inactive) with LOX IMVI melanoma; 113% (inactive) in the assay on SK-MEL-28 melanoma; 97.6% (inactive) with SK-MEL-2 melanoma; 81.8% (inactive) in the assay on EKVX NSCLC. Moreover, the growth with SN12C renal was 81.9% (inactive); in the assay on UO-31 renal, 75.3% (inactive); in the assay with TK-10 renal it was 67.8% (inactive); with ACHN renal, 57.3% (inactive); in the assay with CAKI-1 renal it was 77.9% (inactive); with A498 renal, -39.8% (active). Besides, the growth in the assay with CCRF-CEM leukemia is 63.1% (inactive); in the assay with MOLT-4 leukemia it was 89.7% (inactive).

Regarding `Clc1ccc(NC(Nc2ccc(Cl)cc2)C(Cl)(Cl)Cl)cc1`, the growth with HCT-15 colon was 65.6% (inactive) and 88.7% (inactive); with HT29 colon, 101% (inactive) and 98.4% (inactive); with SNB-75 CNS, 79.2% (inactive) and 105% (inactive); in the assay on SNB-19 CNS, 104% (inactive) and 112% (inactive); with U251 CNS, 95% (inactive) and 110% (inactive); in the assay with PC-3 prostate, 91.9% (inactive). The growth in the assay with SK-MEL-5 melanoma is 91.3% (inactive) and 85.3% (inactive); in the assay on UACC-62 melanoma, 9.46% (active) and 62.8% (inactive); in the assay with LOX IMVI melanoma, 74.5% (inactive); in the assay with SK-MEL-28 melanoma, 105% (inactive) and 114% (inactive); in the assay with SK-MEL-2 melanoma, 85.6% (inactive) and 95.8% (inactive); in the assay on EKVX NSCLC, 85.7% (inactive) and 99.3% (inactive). The growth in the assay with SN12C renal was 84% (inactive) and 111% (inactive); in the assay on UO-31 renal, 25.5% (inactive) and 75.1% (inactive); in the assay on TK-10 renal, 110% (inactive) and 92.3% (inactive); with ACHN renal, 41.6% (inactive); with CAKI-1 renal, 66% (inactive); in the assay on A498 renal, 107% (inactive) and 101% (inactive). Besides, the growth is 95% (inactive) in the assay on CCRF-CEM leukemia; 70.3% (inactive) and 89.5% (inactive) with MOLT-4 leukemia.

Consider `CC(C)C(=O)Nc1ccc([N+](=O)[O-])c(C(F)(F)F)c1`, for which the growth in the assay with HCT-15 colon is 94% (inactive) and 100% (inactive); with HT29 colon, 106% (inactive) and 115% (inactive); in the assay with SNB-75 CNS, 113% (inactive) and 92% (inactive); in the assay on SNB-19 CNS it was 96.8% (inactive) and 102% (inactive); in the assay with U251 CNS it was 98.3% (inactive) and 96.7% (inactive); with PC-3 prostate it was 69.5% (inactive) and 100% (inactive). The growth is 85.2% (inactive) and 98.4% (inactive) in the assay on SK-MEL-5 melanoma; 74.9% (inactive) and 80% (inactive) in the assay with UACC-62 melanoma; 90% (inactive) and 93.2% (inactive) in the assay on LOX IMVI melanoma; 102% (inactive) and 107% (inactive) in the assay with SK-MEL-28 melanoma; 111% (inactive) and 28.9% (inactive) in the assay with SK-MEL-2 melanoma; 51.4% (inactive) and 86.1% (inactive) in the assay on EKVX NSCLC. Besides, the growth was 65.3% (inactive) and 88% (inactive) in the assay with SN12C renal; 76.1% (inactive) and 71.9% (inactive) in the assay on UO-31 renal; 94.5% (inactive) and 111% (inactive) with TK-10 renal; 98.4% (inactive) in the assay on ACHN renal; 69.2% (inactive) and 100% (inactive) with CAKI-1 renal; 84.4% (inactive) and 96% (inactive) in the assay on A498 renal. In addition, the growth is 75.4% (inactive) and 109% (inactive) with CCRF-CEM leukemia; 76.8% (inactive) and 97.8% (inactive) with MOLT-4 leukemia.

In the case of `CC(=O)c1ccccc1O`, the growth in the assay with HCT-15 colon was 112% (inactive) and 105% (inactive) and 223% (inactive); with HT29 colon, 107% (inactive) and 99.2% (inactive) and 111% (inactive); in the assay with SNB-75 CNS, 107% (inactive) and 93% (inactive) and 97.7% (inactive); in the assay with SNB-19 CNS it was 102% (inactive) and 105% (inactive) and 94.1% (inactive); in the assay on U251 CNS, 108% (inactive) and 98.7% (inactive) and 104% (inactive); in the assay with PC-3 prostate, 102% (inactive) and 83.5% (inactive) and 91.7% (inactive). The growth was 100% (inactive) and 102% (inactive) in the assay with SK-MEL-5 melanoma; 101% (inactive) and 105% (inactive) in the assay on UACC-62 melanoma; 100% (inactive) and 92.7% (inactive) and 103% (inactive) in the assay on LOX IMVI melanoma; 103% (inactive) and 91.7% (inactive) and 109% (inactive) in the assay with SK-MEL-28 melanoma; 107% (inactive) and 98.5% (inactive) and 111% (inactive) with SK-MEL-2 melanoma; 99.7% (inactive) and 108% (inactive) and 104% (inactive) in the assay with EKVX NSCLC. Besides, the growth with SN12C renal is 98.1% (inactive) and 104% (inactive) and 98.7% (inactive); in the assay with UO-31 renal, 80% (inactive) and 90.5% (inactive) and 68.1% (inactive); in the assay on TK-10 renal, 104% (inactive) and 95.9% (inactive) and 95.7% (inactive); in the assay with ACHN renal it was 105% (inactive) and 101% (inactive) and 104% (inactive); in the assay on CAKI-1 renal, 92.5% (inactive) and 99.4% (inactive) and 87.3% (inactive); in the assay on A498 renal, 92.5% (inactive) and 86.6% (inactive). Also, the growth in the assay on CCRF-CEM leukemia was 107% (inactive) and 104% (inactive) and 101% (inactive); in the assay on MOLT-4 leukemia, 88.1% (inactive) and 91.6% (inactive) and 104% (inactive).

Consider `O=S(=O)(Nc1ccccc1)C1CCCCC1`, for which the growth with HCT-15 colon was 109% (inactive) and 102% (inactive); in the assay on HT29 colon, 99.1% (inactive) and 99.6% (inactive); with SNB-75 CNS, 86.7% (inactive) and 94.7% (inactive); in the assay with SNB-19 CNS, 101% (inactive) and 107% (inactive); in the assay with U251 CNS, 109% (inactive) and 102% (inactive); in the assay on PC-3 prostate it was 92.6% (inactive) and 105% (inactive). In addition, the growth was 110% (inactive) in the assay with SK-MEL-5 melanoma; 92.6% (inactive) and 105% (inactive) in the assay with UACC-62 melanoma; 109% (inactive) and 95.5% (inactive) in the assay on LOX IMVI melanoma; 110% (inactive) and 108% (inactive) in the assay on SK-MEL-28 melanoma; 103% (inactive) in the assay on SK-MEL-2 melanoma; 104% (inactive) and 97.2% (inactive) in the assay on EKVX NSCLC. Further, the growth in the assay on SN12C renal is 94.9% (inactive) and 120% (inactive); with UO-31 renal, 77.2% (inactive) and 88.3% (inactive); with TK-10 renal, 103% (inactive) and 102% (inactive); with ACHN renal, 110% (inactive) and 103% (inactive); in the assay with CAKI-1 renal, 86.5% (inactive) and 98.7% (inactive); with A498 renal, 104% (inactive) and 95.9% (inactive). Besides, the growth in the assay with CCRF-CEM leukemia is 105% (inactive); in the assay on MOLT-4 leukemia, 83% (inactive) and 92.4% (inactive).
